ID4 SMM – binders of human ID4 protein. calls only. 1.2% of 31,000 active. small molecule microarray, Flag-ID4 binding, fluorescence F/B. P47928; call rule not given here;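 note: a binder raises fluorescence above local background on the spot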
Target sequence (P47928 whole entry, looked up): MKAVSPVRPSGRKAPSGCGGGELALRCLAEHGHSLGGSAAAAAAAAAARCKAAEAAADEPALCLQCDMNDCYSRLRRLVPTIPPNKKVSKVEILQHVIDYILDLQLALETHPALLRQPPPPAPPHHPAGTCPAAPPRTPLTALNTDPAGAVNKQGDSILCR
mut p53 react – restores mutant p53 pathway signaling in SW480 cells | SW480 PUMA-promoter luciferase, p53 mutant reactivation | activation, % at 9.98 µM | 1.5% of 28,000 active; in the data active = activation above about 52%
STK33 inh – inhibitors of human STK33 kinase. Q9BYT3. ADP-Glo luminescence, MBP substrate. 0.44% of 27,000 active. inhibition, % at 12.5 µM; in the data active = inhibition above about 20%
Numbers stand for hits; . = inactive; / = not tested or not shown; + = active, no number. In the library only some 2% were active in any assay of this set; here they are far more common.

SMILES | ID4 SMM | mut p53 react | STK33 inh
CC(=O)O[C@H]1CC[C@]2(C=O)[C@H]3CC[C@]4(C)[C@@H](C5=CC(=O)OC5)CC[C@]4(O)[C@@H]3CC[C@]2(O)C1 | . | / | .
CO[C@H]1[C@@H](O)[C@@H](C)O[C@@H](O[C@@H]2C=C3C(OC(C)=O)CC4(O)C(CC[C@]5(C)[C@@H](C6=CC(=O)OC6)CC[C@]45O)[C@@]3(C)CC2)[C@@H]1O (stereo partly drawn) | / | / | .
C[C@@H]1CCC/C=C/[C@H]2C[C@@H](O)C[C@@H]2[C@@H](O)/C=C\C(=O)O1 | / | / | .
COC1=CC(=O)O[C@@H](CCc2ccc3c(c2)OCO3)C1 | . | . | .
COC1=CC(=O)O[C@@H](/C=C/c2ccccc2)C1 | . | 78 | .
COC(=O)c1cc2c(cn1)[nH]c1ccccc12 | . | . | .
CCOC(=O)c1cc2c(cn1)[nH]c1ccccc12 | . | 65 | .
CCC(C)[C@H]1C(=O)O[C@H](C(C)C)C(=O)N(C)[C@@H](C(C)CC)C(=O)O[C@H](C(C)C)C(=O)N(C)[C@@H](C(C)CC)C(=O)O[C@H](C(C)C)C(=O)N1C (stereo partly drawn) | / | / | .
Cc1c(C(=O)c2cccc3ccccc23)c2cccc3c2n1[C@@H](CN1CCOCC1)CO3 | + | . | /

Assay outcomes as filed in PubChem.
